Screens from PubChem BioAssay.
This is a sample that favours compounds with a hit; in the whole collection about 2.3% have one here.
WRN inhibitor: WRN helicase (human) inhibition; Q14191; WRN helicase unwinding, fluorescent forked duplex, kinetic; Potency, µM (series often up to 114 µM), for the others: top-dose activity change, negative = inhibition, most hits filed as inhibitors; 360,000 compounds, 0.46% hits; further: potency means the concentration at half of the fitted maximal effect; on the % scale 0 is the no-effect control and ±100 the full control effect; nearly all actives have a fitted effect of over 55% in size
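WRN at 20 nM final was preincubated with compound for 15 min at room temperature; reaction started with 100 nM forked duplex oligonucleotide carrying fluorophore and quencher plus 2 mM ATP (final). Unwinding followed kinetically by red fluorescence (ex 525/em 598 nm).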
Pol beta inh: DNA polymerase beta (human) inhibition | Pol beta primer extension/strand displacement, fluorescence kinetic | Potency, µM (series often up to 114 µM), inactives show at the highest dose activity change, negative = inhibition, usual class: inhibitors | 340,000 compounds, 1.3% hits; further: potency means the concentration at half of the fitted maximal effect; on the % scale 0 is the no-effect control and ±100 the full control effect
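Kinetic readout of DNA synthesis with strand displacement by Pol beta. Compound and 10 nM enzyme sit 15 min at room temperature; 50 nM substrate starts the reaction, read immediately and at 10 min.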
Pol kappa inh-1: blocks human DNA polymerase kappa activity. Q9UBT6. purified Pol kappa, fluorescent DNA synthesis assay, 10 min. Potency, µM (doses to about 107 µM), for inactives: at the highest dose activity, negative = inhibition, hits mostly inhibitors. 400,000 compounds, 0.53% hits; further: potency means the concentration at half of the fitted maximal effect; on the % scale 0 is the no-effect control and ±100 the full control effect
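50 nM final substrate added after 15 min RT preincubation of 10 nM Pol kappa with compound; fluorescence read at 0 and 10 min.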
Pol iota inh: blocks human DNA polymerase iota activity; Q9UNA4; Pol iota fluorescent replication assay, 10 min; Potency, µM (doses to about 115 µM), for the others: top-dose activity, negative = inhibition, usual class: inhibitors; 390,000 compounds, 1% hits; AID 588590; further: potency means the concentration at half of the fitted maximal effect
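Fluorescent replication assay read twice, at 0 min and 10 min after adding 50 nM (final) substrate. Enzyme (10 nM) and compounds were first incubated 15 min at room temperature; enzyme-free buffer wells were negative controls.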
Pol eta inh-1: blocks human DNA polymerase eta activity; Potency, µM (highest dose often 114 µM), for inactives: at the top dose activity change, negative = inhibition, actives largely listed as inhibitors; 390,000 compounds, 1.2% hits; Q9Y253; recombinant Pol eta, fluorescent DNA replication assay; AID 588591; further: potency means the concentration at half of the fitted maximal effect; on the % scale 0 is the no-effect control and ±100 the full control effect
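Pol eta (10 nM) was preincubated with compounds for 15 min at room temperature, after which fluorescent replication substrate (50 nM final) was added to start the reaction. Fluorescence was read kinetically at 0 and 10 min.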
GALK inh confirm: galactokinase (human) inhibition, confirmation | shares compounds with Pol eta inh-1 | purified GALK, Kinase-Glo ATP depletion luminescence | Potency, µM (series often up to 115 µM), inactives show at the highest dose activity, negative = inhibition, actives largely listed as inhibitors | 150 compounds, 70% hits
Redox cycling: redox cycling activity in phenol red-HRP assay; shares compounds with Pol eta inh-1; Phenol red-HRP H2O2 redox cycling, absorbance 600 nm; Potency, µM (series often up to 115 µM), inactives show at the highest dose activity change, negative = H2O2 signal, most hits filed as inhibitors; 150 compounds, 40% hits; AID 2035
HEK293 viability: HEK-293 cytotoxicity, GALK inhibitor secondary. AID 2547. 170 compounds, 10% hits. shares compounds with Pol eta inh-1. Potency, µM (titrated, usually from 46.1 µM), for inactives: at the top dose activity change, negative = cytotoxicity, hits mostly inhibitors. HEK-293 viability, ATP luminescence (CellTiter-Glo), 24/48 h; further: potency means the concentration at half of the fitted maximal effect; on the % scale 0 is the no-effect control and ±100 the full control effect
Pol kappa inh-2: Pol kappa (human) inhibition, cherry-pick confirmation; shares compounds with Pol eta inh-1; purified Pol-kappa, fluorescent strand-displacement substrate; Potency, µM, usual class: inhibitors; AID 720501; 920 compounds, 76% hits; further: potency means the concentration at half of the fitted maximal effect
Pol eta inh-2: confirmation of human DNA polymerase eta inhibitors | Pol eta primer extension, TAMRA/BHQ fluorescence, 10 min | Potency, µM, hits mostly inhibitors | shares compounds with Pol eta inh-1 | 2,600 compounds, 64% hits | AID 720502; further: potency means the concentration at half of the fitted maximal effect
Numbers without * were called inactive; ? = inconclusive; · = no result shown; [ ] = another dose, or the depositor's remark. The call rests on the fitted dose curve; in most records, active means well fitted curve in the direction sought with a large enough effect; inconclusive means small, poorly fitted or top-dose-only effect, or another doubt; inactive means no such curve, though single readings can be large; an effect the other way counts as inactive or inconclusive.

SMILES	WRN inhibitor	Pol beta inh	Pol kappa inh-1	Pol iota inh	Pol eta inh-1	Pol eta inh-2	others
Cc1ccc(OCc2ccoc2C(=O)O)cc1C	-33.6%[57.1 µM]	17.8µM*	?	?	7.08µM*	?
C[C@@H]1COC(=O)O1	·	·	11.2%[60.1 µM]	·	·	·
NS(=O)(=O)c1ccc(CCNC(=O)CSc2ccsc2[N+](=O)[O-])cc1	-7.9%[11.6 µM]	-0.6%	?	?	22.4µM*	?
O=S(=O)(NCc1cccs1)c1ccc(Br)s1	·	17.9%	·	·	·	·	GALK inh confirm=-9.1%;Redox cycling=0.2%;HEK293 viability=12.8%
COc1ccc(NC(=O)c2ccco2)cc1NC(=O)c1cc(Cl)ccc1OC	·	?	-1.0%	-17.2%	89.1µM*	·	Pol kappa inh-2=42.3*
Cc1ccc(C)c(/C=C(\C(=O)O)c2ccc(S(=O)(=O)N3CCCCC3)s2)c1	-11.7%[11.6 µM]	22.4µM*	?	?	50.1µM*	?
Cc1csc(N/N=C/c2ccc(O)c([N+](=O)[O-])c2)n1	?	25.1µM*	22.4µM*	12.6µM*	7.08µM*	37.9*
SCc1nc2ccccc2[nH]1	·	·	-12.1%	-4.6%	·	·
O=C(Nc1cc(OC(=O)C(F)(F)F)c2nonc2c1OC(=O)C(F)(F)F)C(F)(F)F	·	·	-17.1%	-5.2%	·	·
O=C1CC(c2ccc(O)c(O)c2)Oc2cc(O)cc(O)c21 (centres undefined)	?	?	15.8µM*	50.1µM*	22.4µM*	75.7*
COc1cccc(Nc2cc(C)nc3nc(C)nn23)c1	7.9%	2.4%	-7.5%	11.1%	-16.5%	·
O=C(C=C1SCCS1)/C=C/c1ccco1	?	22.4µM*	?	35.5µM*	17.8µM*	?
Cc1cc(=O)oc2c(CN3CC(C)OC(C)C3)c(O)c(Cl)cc12 (centres undefined)	?	14.1µM*	?	35.5µM*	20µM*	?	Pol kappa inh-2=?
Cc1cc(C)n(CC(=O)NC2C(=O)N3C(C(=O)O)=C(CSc4nnc(C)s4)CSC23)n1 (centres undefined)	-9.0%[11.6 µM]	?	-15.2%	-14.5%	22.4µM*	?
CC(=O)Nc1ccc(NC(=O)CSc2ccc(-c3cccs3)nn2)cc1	-7.8%	-12.9%	-5.3%	-25.9%	-3.2%	·
O=C(Nc1cc(C(=O)Nc2ccccc2C(=O)O)cc(C(=O)Nc2ccccc2C(=O)O)c1)c1ccccc1	39.8µM*	6.4%	?	?	14.1µM*	30.1*
C/C(N)=C(/C#N)C(=O)CN1C(=O)NC(Cc2c[nH]c3ccccc23)C1=O (centres undefined)	-31.0%	28.2µM*	?	?	31.6µM*	?
Cc1ccn2c(=O)nc(SCC(=O)NC3CCCC3)nc2c1	-4.1%[11.6 µM]	·	-4.4%	?	22.4µM*	75.7*
O=C(/C=C/c1ccco1)NC(=S)NNC(=O)c1ccco1	-6.5%[11.6 µM]	?	-31.9%	?	50.1µM*	·	Pol kappa inh-2=?
COc1cc(C2CC(=O)Oc3c2c(=O)n(C)c2ccccc32)ccc1O (centres undefined)	-10.2%[11.6 µM]	?	?	?	35.5µM*	?	Pol kappa inh-2=47.4*
